Data taken from PubChem BioAssay (EPA / NIEHS).
Activity calls are given as the source filed them. Rule for the calls: active = hit-call score of the fitted dose curve at least 0.9, where 1 is the maximum; inactive = score below 0.9.

read-out: Cyclin D1 (CCND1), CCND1 (gene 595); assay: LTEA_HepaRG_CCND1: Life Technologies and Expression Analysis (LTEA) Assay for Cyclin D1 (CCND1) using HepaRG (AID 2283451); details: mRNA level, 48 h; actives raise or lower the signal;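 for AC50: TaqMan qRT-PCR transcript level normalised to ACTB GAPDH and POLR2A housekeeping genes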
Experimental: LTEA_HepaRG is a cell based, multiplexed-readout assay that uses HepaRG, a human liver cell line, with measurements taken at 48 hours after chemical dosing on a 96-well plate.LTEA_HepaRG_CCND1 is one of 102 assay component(s) measured in the LTEA HepaRG cell culture assay. It is a marker of Cell proliferation, survival, death.Data from the assay component LTEA_HepaRG_CCND1 was analyzed into 1 endpoint. This assay endpoint, LTEA_HepaRG_CCND1, was analyzed with bidirectional fitting relative to DMSO as the negative control and baseline of activity. Using a type of inducible reporter, measures of mRNA induction for gain or loss-of-signal activity can be used to understand regulation of transcription factor activity. To generalize the intended target to other relatable targets, this assay endpoint is annotated to the cell cycle intended target family, where the subfamily is Cell proliferation, survival, death.
A total of 1060 chemcials from the ToxCast library were tested in eight-point concentration-response experiments. Cell culture and cytotoxicity assays were conducted at Thermo Fisher Scientific's Custom Services facility (Madison, WI). A single lot of human HepaRG cells (Thermo Fisher Scientific, Frederick, MD) was used for the cell culture experiments. 96-well format collagen type I coated plates of human HepaRG cells were prepared using established methods. Briefly, cryopreserved HepaRG cells were thawed, plated at a density of approximately 100,000 cells/well in HepaRG Thaw, Plate, and General Purpose media (HPRG770, Thermo Fisher Scientific), and incubated for 48 hours. 0.5% DMSO was selected as vehicle control to balance the requisite need of DMSO in HepaRG cultures to maintain differentiation (for example, baseline metabolism, proportions of hepatocytes vs. cholangiocytes), while enabling further hepatic receptor pathway activation (for example, PXR and CAR) in response to chemical exposure. 48 hours after plating, the culture medium was replaced with HepaRG Serum-Free Incudtion Media. Cells were exposed to each test chemical in duplicate and maintained in CO2 incubators for another 48 hours. Chemical plates were thawed to room temperature and 200x concentrations of treatment groups were prepared. 8-point conentration-reponse curves were made with the highest exposure at 100 uM, followed by half-log dilutions, all in 0.5% DMSO. Each test plate contained variouse controls, induction positive controls (1mM phenobarbital), cytotoxicity positive controls ([…] aflatoxin B1), vehicle controls (0.5% DMSO), and total lysis controls (0.5% DMSO). Cell morphology images were taken using an Essen IncuCyte FLR automated microscope, with six 96-well plates imaged in about 24 minutes. Images were captured and exported and JPEG files. Spent culture media was transfered to black-well plates for the LDH assay, and remaining media was sorted at -80 C for later use. Cells were treated with RLT buffer and frozen until shipped for gene expression analysis. Total RNA was isolated from the cell suspension in 75 uL of Buffer RLT (Qiagen, Germantown, MD 20874) by Quintiles/Expression Analysis (Durham, NC) using a custom isolation procedure. Total RNA from each plate well was transferred to a preamplification plate. Fluidigm's 96.96 Dynamic ArrayTM (Fluidigm, Amsterdam, the Netherlands) technology was used for gene expression analyses by quantitative reverse transcription polymerase chain reaction (qRT-PCR, performed by Quintiles/Expression Analysis, Durham, NC)89. Standard TaqManTM Assays (Applied Biosystems/ThermoFisher Scientific, Foster City, CA) were used to assess the expression of 93 genes selected based on their selectivity and sensitivity to important hepatic receptors known to be modulated by environmental chemicals; importance in human hepatocyte functionality; and hepatotoxicity. […]

For `Cc1ccc(N(C)C)cc1`, which outcome is on record?
Its outcome is “inactive”.

With `Nc1ccc(S(=O)(=O)c2ccc(N)cc2)cc1` as the compound, how does the outcome read?
The outcome was “inactive”.

`CC(=O)OC/C=C(\C)CCC=C(C)C` was tested. Which outcome did it give?
Its outcome is “inactive”.

For `Cc1ccc(C)c(O)c1C`, which outcome is on record?
The outcome was “inactive”.

For `CN1CCCC1=O`, which outcome is on record?
Its outcome is “inactive”.

For `Nc1nc(N)c2nc(CNc3ccc(C(=O)N[C@@H](CCC(=O)O)C(=O)O)cc3)cnc2n1`, which outcome is on record?
Its outcome is “inactive”.

For `CN1CCN(Cc2cc(-c3ccc4[nH]c(=O)oc4c3)co2)[C@@H](c2ccc(F)cc2)C1`, which AC50 is on record?
The AC50 was 82.5 µM (active).

How did the outcome turn out when `C=CCc1ccc(O)c(OC)c1` was run?
The outcome was “inactive”.

With `CC(=O)OCCOCCOCCOC(C)=O` as the compound, how does the outcome read?
The outcome was “inactive”.

For `Oc1ccc2ccccc2c1N=Nc1ccccc1`, which AC50 is on record?
Its AC50 is 9.92 µM (active).

Which outcome does the source give for `CCCCCCCCCCCCCO` here?
The outcome was “inactive”.

How did the outcome turn out when `CCc1c(C(=O)NN2CCCCC2)nn(-c2ccc(Cl)cc2Cl)c1-c1ccc(Br)cc1` was run?
The outcome was “inactive”.

How did the outcome turn out when `COc1cc(C=O)ccc1O` was run?
The outcome was “inactive”.

For `CC(=O)C(C)=CC1C(C)=CCCC1(C)C` (stereo not given), which outcome is on record?
Its outcome is “inactive”.

How did the outcome turn out when `CC=Cc1ccc(O)c(OC)c1` was run?
The outcome was “inactive”.

With `NCCO` as the compound, how does the outcome read?
Its outcome is “inactive”.

How did the outcome turn out when `CCCCCCCCCCCC(=O)OC` was run?
The outcome was “inactive”.

Which AC50 does the source give for `C[C@]12C=CC(=O)C=C1CC[C@@H]1[C@@H]2C(=O)C[C@@]2(C)[C@H]1CC[C@]2(O)C(=O)CO` here?
Its AC50 is 12.3 µM (active).

For `CCCCOC(=O)CCCCCCCCC(=O)OCCCC`, which outcome is on record?
Its outcome is “inactive”.

For `CC1(C)CC(N=C=O)CC(C)(CN=C=O)C1` (stereo not given), which outcome is on record?
The outcome was “inactive”.

Which outcome does the source give for `O=[N+]([O-])C(CO)(CO)CO` here?
The outcome was “inactive”.

How did the outcome turn out when `O=c1[nH]cc(F)c(=O)[nH]1` was run?
The outcome was “inactive”.

For `CCCc1cc(=O)[nH]c(=S)[nH]1`, which outcome is on record?
The outcome was “inactive”.

With `Nc1ccccc1N` as the compound, how does the outcome read?
Its outcome is “inactive”.

For `CCCCN(CCCC)CCCC`, which outcome is on record?
Its outcome is “inactive”.

For `COCCOCCOC`, which outcome is on record?
Its outcome is “inactive”.

`CCCCCCCCCCO` was tested. Which outcome did it give?
The outcome was “inactive”.

`COCCOC[C@H](CC1(C(=O)NC2CCC(C(=O)O)CC2)CCCC1)C(=O)Oc1ccc2c(c1)CCC2` (stereo not given in full) was tested. Which AC50 did it give?
Its AC50 is 0.204 µM (active).

`Nc1ccc2c(c1)C(=O)c1ccccc1C2=O` was tested. Which AC50 did it give?
Its AC50 is 1.19 µM (active).

How did the outcome turn out when `COc1ccc(C)cc1N` was run?
Its outcome is “inactive”.

With `CC(C)c1ccc(C(=O)N=C(N)N)cc1S(C)(=O)=O` as the compound, how does the AC50 read?
The AC50 was 0.493 µM (active).

For `COC(=O)c1ccc(O)cc1`, which outcome is on record?
Its outcome is “inactive”.

Which outcome does the source give for `O=C(O)CCCCC(=O)O` here?
The outcome was “inactive”.

For `CNC(=O)[C@H]1O[C@@H](n2cnc3c(NCc4cc(Cl)ccc4OCc4cc(C)no4)ncnc32)[C@H](O)[C@@H]1N`, which outcome is on record?
The outcome was “inactive”.

`O=c1c(O)c(-c2ccc(O)c(O)c2)oc2cc(O)cc(O)c12` was tested. Which outcome did it give?
The outcome was “inactive”.

`Cc1cc(NC(=O)C(=O)O)cc(C)c1Oc1ccc(O)c2c1CCC2` was tested. Which outcome did it give?
The outcome was “inactive”.

With `Cc1c(C(=O)O)c(O)cc2c1C(=O)c1c(O)c([C@@H]3O[C@H](CO)[C@@H](O)[C@H](O)[C@H]3O)c(O)c(O)c1C2=O` as the compound, how does the outcome read?
Its outcome is “inactive”.

How did the outcome turn out when `Cc1nc(-c2ccc3c(c2)CCN(CCC2CCC(NC(=O)/C=C/c4ccc(F)cc4)CC2)CC3)no1` (stereo not given) was run?
The outcome was “inactive”.

Which outcome does the source give for `Cc1cc(=O)[nH]c(=S)[nH]1` here?
Its outcome is “inactive”.

How did the outcome turn out when `CCOC(=O)C(C)(C)Oc1ccc(Cl)cc1` was run?
Its outcome is “inactive”.
